Screening data deposited in PubChem by several laboratories.
E coli growth-1: blocks Escherichia coli growth; OD600 absorbance (concentration not given with the values); hit rate 0.21% among 330,000; OD600, 23 h; active compounds read low;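 active means OD600 absorbance below the run mean of sample wells minus 3.6 SD, in any replicate, cut at about 0.56 in these data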
E coli growth-2: bacterial growth inhibition, counter-screen for AddAB inhibitors; E. coli V3065 growth, OD600 absorbance, 18 h; inhibition, % at 11.9 µM; hit rate 0.27% among 330,000; AID 449728;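 active means inhibition above the campaign's mean inhibition across all tested compounds plus 3 SD, cut at about 9.9% in these data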;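 further: uninfected addAB+ strain grown without phage in ampicillin broth; 0% = DMSO wells and 100% = ciprofloxacin 0.95 µg/ml wells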
phage Ecoli inh: E. coli growth loss with phage present; growth absorbance; inhibition, % at 11.9 µM; hit rate 0.26% among 360,000; in the data active means inhibition above about 11%
Tat export inh: E. coli Tat transport inhibition. E. coli MC4100 TorA-mCherry Tat export, fluorescence. inhibition, % at 10 µM. hit rate 0.036% among 340,000;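 active means mean replicate inhibition at least 50% and at least half of replicates individually reaching 50%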;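 further: exported cargo escapes ClpAP degradation while cytoplasmic cargo is degraded and loses fluorescence; 0% = median of neutral control wells and 100% = median of NaSCN control wells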
AddAB inh: less growth of phage-infected E. coli with AddAB; E. coli expressing H. pylori AddAB, absorbance growth; hit rate 0.29% among 330,000; inhibition, % at 11.9 µM; AID 435030; in the data active means inhibition above about 12%;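 further: 0% = vehicle wells of infected cells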
AddAB conf: growth loss of T4-infected E. coli expressing H. pylori AddAB, confirmed; shares compounds with AddAB inh; E. coli V3065 expressing H. pylori AddAB, T4 phage, OD; T4 phage with gene 2 nonsense mutations; inhibition, % at 11.9 µM; hit rate 64% among 880; AID 488942;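 active means mean inhibition above a set limit taken from the earlier primary screen, cut at about 13% in these data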;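 further: higher means less bacterial growth since AddAB block lets phage replicate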
RecBCD counter: counter-screen: growth loss of RecBCD+ E. coli with mutant T4 phage; E. coli V66 + mutant T4 phage, OD growth; hit rate 73% among 880; shares compounds with AddAB inh; inhibition, % at 11.9 µM;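 active means mean inhibition above the mean of solvent-only control wells plus 3 SD, cut at about 4% in these data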;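 further: optical density read after an 18 h incubation at 37 °C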
bact viab count: counter-screen: bacterial growth inhibition. shares compounds with AddAB inh. bacterial viability, absorbance (AddAB counterscreen). inhibition, % at 11.9 µM. hit rate 35% among 880. AID 488956; in the data active means inhibition above about 25%
Starred values were filed as active, the others as inactive; nt = no result given. In the library only some 0.5% were active in any assay of this set; here they are far more common.

SMILES	E coli growth-1	E coli growth-2	phage Ecoli inh	Tat export inh	AddAB inh	AddAB conf	RecBCD counter	bact viab count
COc1ccc(OC)c(C=NNC(=O)CSc2nnc(C)n2-c2ccccc2)c1	0.75	nt	nt	nt	nt	nt	nt	nt
O=C(Nc1ccc2oc(-c3ccccc3)nc2c1)c1cc(-n2cnnc2)ccc1Cl	0.69	65*	1	1	95*	4	-1	-2
COc1ccc(C=NNC(=O)c2ccc(Cn3cc([N+](=O)[O-])cn3)o2)c(OC)c1C	0.72	nt	nt	nt	nt	nt	nt	nt
O=C(Nc1ccccc1O)c1ccccc1O	0.48*	13*	9	2	24*	5	8.2*	-1
COc1ccc2nc(NC(=O)c3ccc([N+](=O)[O-])o3)sc2c1	0.48*	8	7	-13	11	nt	nt	nt
COc1ccc(S(=O)(=O)N(C)CC2Oc3ccc(NC(=O)Nc4ccc5c(c4)OCO5)cc3CC(=O)N(C(C)CO)CC2C)cc1 (configuration not stated)	0.66	nt	nt	nt	nt	nt	nt	nt
Cc1ccc2nc(C(Cl)(Cl)Cl)nc(NN=Cc3ccncc3)c2c1	0.68	nt	nt	nt	nt	nt	nt	nt
CCN1C(=O)C2C(c3ccc(-c4ccc(Cl)c(Cl)c4)c(OC)c3)N[C@@](Cc3ccccc3)(C(=O)OC)C2C1=O (some centres not stated)	0.74	nt	nt	nt	nt	nt	nt	nt
CC(=O)Nc1cccc(C(=O)NCCc2ccco2)c1	0.66	12*	8	-22	12*	7	10*	8
Oc1c(Cl)cc(Cl)cc1Sc1cc(Cl)cc(Cl)c1O	nt	16*	nt	nt	15*	10	15*	12
Cc1nc2ccccn2c1C(O)=C1C(=O)C(=O)N(CCN(C)C)C1c1cccnc1 (configuration not stated)	0.7	nt	nt	nt	nt	nt	nt	nt
O=C(/C=C/c1ccccc1Cl)c1ccccc(=O)c1O	0.66	9	3	-3	15*	8	8.3*	5
CCc1ccc(NC(=O)CC2C(=O)N(c3cccc(C)c3)C(=O)N2C2CC2)cc1 (configuration not stated)	0.78	53*	4	-10	99*	0	0	-2
COc1cccc(C(=O)Nc2nnc(-c3cccs3)o2)c1	0.56	-2	3	5	12*	9	5.7*	0
O=C1c2ccccc2C(=Cc2ccc3[nH]ccc3c2)N1c1ccccc1	0.71	nt	nt	nt	nt	nt	nt	nt
COc1ccc(-c2nc(C(N)=O)c3[nH]c(=O)n(-c4ccccc4OC)c3n2)c(OC)c1	0.77	18*	-1	3	43*	-2	-2	-4
COc1ccc(NS(=O)(=O)c2cccc(C(=O)NN=Cc3ccccn3)c2)cc1	0.71	nt	nt	nt	nt	nt	nt	nt
O=c1[nH]sc2ccccc12	0.066*	nt	4	-1	nt	nt	nt	nt
CCCc1c(C)nc2ccc(OC)cc2c1SCCC(=O)O	0.68	-1	0	-5	15*	2	0	-2
CNc1cccnc1C=NNC(N)=S	nt	nt	4	-10	nt	nt	nt	nt
O=C(NN=Cc1cccnc1)c1ccc(NC(=O)c2cccc(Cl)c2)cc1	0.65	nt	nt	nt	nt	nt	nt	nt
COC(=O)[C@@]12CCCN1C(c1ccc(-c3ccc(OC)cc3)cc1)C1C(=O)N(C)C(=O)C12 (some centres not stated)	0.69	nt	nt	nt	nt	nt	nt	nt
CCOc1ccccc1N1CCN(Cc2cccc(OC)c2O)CC1	0.66	3	1	-16	3	nt	nt	nt
O=C(COC(=O)C1CCN(S(=O)(=O)c2ccc3c(c2)OCCO3)CC1)NC1CCS(=O)(=O)C1 (configuration not stated)	0.68	9.8*	0	-3	26*	-6	-2	-5
CCCOc1ccccc1/C=N/Nc1ccnc(=O)[nH]1	nt	21*	1	4	13*	100*	4	68*
SMILES	E coli growth-1	E coli growth-2	phage Ecoli inh	Tat export inh	AddAB inh	AddAB conf	RecBCD counter	bact viab count
Fc1cccc(NC(=S)Nc2ccc(Br)cc2)c1	0.49*	0	7	-12	2	nt	nt	nt
Cc1ncc([N+](=O)[O-])n1CCOC(=O)c1ccccc1	0.63	1	1	5	2	nt	nt	nt
Cc1ccc(/C=C/C(=O)Nc2ccc(S(N)(=O)=O)cc2)o1	0.69	4	-1	2	2	nt	nt	nt
COc1c(O)c(O)c2oc(-c3ccccc3)cc(=O)c2c1OC	0.69	7	10	0	16*	14*	9.2*	15
COc1ccccc1Nc1nc(Cl)nc(NC(C)(C)C)n1	0.68	79*	2	8	96*	-3	-2	-2
CCCCCC(=O)NCc1c(C(F)(F)F)nn(C)c1N1CCOCC1	0.71	97*	0	0	98*	-3	1	0
COc1ccc(SCC(Cc2ccccc2)N2CCC(C(C)(C)C)CCC2=O)cc1 (configuration not stated)	0.72	nt	nt	nt	nt	nt	nt	nt
CCC(C)CN1C(=O)NC(c2ccccc2)C(C(C)=O)=C1C (configuration not stated)	0.68	nt	nt	nt	nt	nt	nt	nt
O=C(NNC(=O)c1cc2ccccc2o1)c1ccncc1	0.64	-1	4	5	-2	nt	nt	nt
CCCCOc1ccc(Cc2cnc(N)nc2N)cc1	0.34*	12*	10	-16	14*	13*	9.2*	7
CSc1nc(N)nc2c1ncn2CC(=O)Nc1ccc(C)c(C)c1	0.63	12*	9	15	15*	13*	11*	7
N#CC1=C(N)OC2=C(C(=O)CC(c3ccccc3)C2)C1c1ccoc1 (configuration not stated)	0.7	0	3	4	2	nt	nt	nt
COc1ccc(C=NNC(=O)c2ccn[nH]2)cc1COc1ccc(F)cc1	0.64	nt	nt	nt	nt	nt	nt	nt
CC1C(C#N)=C(N)OC2=C1C(=O)CC(c1ccccc1)C2 (configuration not stated)	0.69	73*	1	4	97*	0	1	-1
CCn1cc(C(=O)NN)c(=O)c2cc(F)c(N3CCN(C)CC3)cc21	0.55	16*	3	-3	18*	47*	-1	29*
COC(=O)c1ccc(C23CC4(C2)C(CN(Cc2cccnc2)C4c2ccccc2)C3c2ccccc2)cc1 (configuration not stated)	0.71	nt	nt	nt	nt	nt	nt	nt
CC(Nc1c([N+](=O)[O-])c(=O)oc2ccccc12)C(Cl)c1ccccc1 (configuration not stated)	0.73	2	3	-6	-2	nt	nt	nt
NC1C2CN(c3nc4c(cc3F)c(=O)c(C(=O)O)cn4-c3ccc(F)cc3F)CC12 (configuration not stated)	0.044*	98*	nt	109*	100*	99*	100*	101*
